In the supplement of paper PMC10981050 one finds cell viability data, which are given here for 40 compounds.

Molecules are shown by their SMILES. Counter-ions that a name gives are not always drawn.

In the assay the test system is MARIMO. Put plainly: cell viability relative to vehicle control; higher = less cytotoxic. The following applies: 10 µM; SRSF2 genotype: SRSF2 wt/wt. An outline of the steps: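 Mutant clones made by CRISPR editing and their isogenic wild-type counterparts, from four leukaemia lines, were exposed to a single 10 µM dose of each library compound for 48 h. The supernatant was then removed and CellTiter-Glo luminescence was read. Viability was reported as percent of the on-plate vehicle control.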
Usually cell viability stands for a read-out of living cells in per cent, often relative to untreated cells. `COC(=O)c1ccc(O)c(C(=O)OC)c1` [Dimetghyl 4-Hydroxyisophthalate]: the cell viability was 98.7%.
With `CN1CCN(c2cccc(Nc3nc4c(-c5ccc(S(C)(=O)=O)cc5)cccn4n3)c2)CC1` the figure was 67.8%.
As for `NS(=O)(=O)c1cc2c(cc1Cl)NC(C(Cl)Cl)NS2(=O)=O` (stereo not given) [Trichlormethiazide (Achletin)], the figure is 99.7%.
With `Nc1[nH]cnc2ncnc1-2` [Adenine hydrochloride] the figure was 111%.
For the compound `Nc1ccc(C(=O)O)c(O)c1` [Sodium 4-Aminosalicylate], the cell viability is 92.5%.
For `O=c1c(-c2ccc(O)cc2)coc2cc(O[C@@H]3O[C@H](CO)[C@@H](O)[C@H](O)[C@H]3O)cc(O)c12` [Genistin (Genistoside)], the cell viability was determined as 98%.
With `CC(C)=CCC[C@](C)(O[C@@H]1O[C@H](CO[C@@H]2OC[C@H](O)[C@H](O)[C@H]2O)[C@@H](O)[C@H](O)[C@H]1O)[C@H]1CC[C@]2(C)[C@@H]1[C@H](O)C[C@@H]1[C@@]3(C)CC[C@H](O[C@@H]4O[C@H](CO)[C@@H](O)[C@H](O)[C@H]4O[C@@H]4O[C@H](CO)[C@@H](O)[C@H](O)[C@H]4O)C(C)(C)[C@@H]3CC[C@]12C` [Ginsenoside Rb2] the figure was 98.1%; with `COc1ccc(COc2ccc(Cc3cnc(N)nc3N)cc2OC)cc1`, 92.8%; with `CCN(CC)CCCC(C)Nc1c2ccc(Cl)cc2nc2ccc(OC)cc12` (stereo not given) [Quinacrine Dihydrochloride Dihydrate], 2.15%.
As for `Cc1c(-c2ccnn2C)cc(C(=O)NCc2ccc(S(C)(=O)=O)cn2)c(=O)n1-c1cccc(C(F)(F)F)c1`, the figure is 105%; as for `O=C(O)Cc1ccc2c(c1)C(=O)c1ccccc1CO2` [Isoxepac], 105%; as for `CC1(C)S[C@@H]2[C@H](NC(=O)Cc3ccccc3)C(=O)N2[C@H]1C(=O)O` [Penicillin G Sodium], 107%.
As for `O=[N+]([O-])c1ccc(Sc2cccc[n+]2[O-])c2nonc12`, the figure is 0.24%; as for `COC(=O)c1cc(OC)c2c(c1-c1c(C(=O)OC)cc(OC)c3c1OCO3)OCO2` [Bifendate], 101%.
On to `N#Cc1ccc(-c2c(-c3ncn[nH]3)sc(N3CCOCC3)c2C#N)c(F)c1`, for which the cell viability stood at 39%.
With `Cc1ncc(CCCN(C)C)cc1Nc1ncc2c(n1)-c1ccc(C(F)(F)F)cc1NC(=S)C2` the figure was 44.5%; with `Nc1ccccc1NC(=O)c1cnccn1`, 90.7%.
As for `N[C@@H]1CCCN(c2c(/C=C3\SC(=O)NC3=O)cccc2-c2ccccc2)C1`, the figure is 93%; as for `O=C(O)CCCC[C@@H]1CCSS1` (racemic) [Thioctic acid], 99.4%; as for `COc1cn(-c2ccc(-n3cccn3)cc2F)nc(-c2ccnn2-c2ccccc2)c1=O`, 113%.
As for `COc1ccc(S(=O)(=O)N(CCO)c2ccccc2CN(C)C/C=C/c2ccc(Cl)cc2)cc1` [KN-93 Phosphate], the figure is 27.9%; as for `CC(C)OC(=O)C(C)(C)Oc1ccc(C(=O)c2ccc(Cl)cc2)cc1` [Fenofibrate (Tricor, Trilipix)], 81.2%; as for `Cc1cc2c3c([n+](C)c4ccc(F)cc4c3c1)-c1cc(F)ccc1N2C` [RHPS 4 methosulfate], 50.6%.
`COc1cc(Nc2ncc(F)c(Nc3ccc4c(n3)NC(=O)C(C)(C)O4)n2)cc(OC)c1OC`: the cell viability turned out to be 85.8%.
Regarding `COc1cc2ncnc(Nc3ccc(Oc4ccccc4)cc3C)c2cc1OC`, the cell viability was 66%.
As for `Cn1cc(-c2ccc(S(=O)(=O)n3ccc(/C=C/C(=O)Nc4ccccc4N)c3)cc2)cn1`, the figure is 5.67%; as for `Cn1cc(CNCC2CCN(c3ncc(C(=O)NO)cn3)CC2)c2ccccc21`, 11.5%.
As for `N[C@@H]1CN(c2c(F)cc3c(=O)c(C(=O)O)cn([C@@H]4C[C@@H]4F)c3c2Cl)CC12CC2` [Sitafloxacin hydrate], the figure is 105%; as for `COC(=O)C1=C(C)NC(C)=C(C(=O)OC(C)C)C1c1cccc2nonc12` (stereo not given) [Isradipine (Dynacirc)], 103%.
In the case of `O=C(Nc1nccs1)C(c1cc(F)ccc1O)N1Cc2ccccc2C1=O` (stereo not given), the cell viability was 105%.
Consider `Nc1cc(F)ccc1NC(=O)/C=C/c1cnn(C/C=C/c2ccccc2)c1`, for which the cell viability is 100%.
For `C=C1[C@H](O)C[C@H]2[C@@H](/C=C(\C)C(=O)[C@@]3(O)C[C@H](C)[C@H](O)[C@@H]3[C@H]1O)C2(C)C`, the cell viability was found to be 100%.
With `O=C(Nc1cccc(C(F)(F)F)c1)Nc1cc(S(=O)(=O)NC2CC2)ccc1-c1ccsc1` the figure was 104%.
As for `CC(C)(NS(=O)(=O)c1ccc2c(Cl)cnc(N=C(N)N)c2c1)C(=O)O`, the figure is 111%; as for `C[C@]12CCC3=C4CCC(=O)C=C4CC[C@H]3[C@@H]1CC[C@@]2(O)CC#N` [Dienogest], 107%.
As for `Cc1ccc(NS(=O)(=O)c2ccc3c(c2)C2C=CCC2C(c2ccc(C(=O)O)cc2)N3)cc1C` (stereo not given), the figure is 101%; as for `CC(=O)O[C@]1(C(C)=O)CC[C@H]2[C@@H]3C[C@H](C)C4=CC(=O)C=C[C@]4(C)[C@@]3(F)[C@@H](O)C[C@@]21C` [Fluorometholone Acetate], 105%.
With `Cc1cccc(-c2[nH]c(C(C)(C)C)nc2-c2ccc3nccnc3c2)n1`, the cell viability came out at 105%.
As to `COc1ccc(Cn2ccc3ccc(C(=O)NO)cc32)cc1`, the cell viability turned out to be 75.9%.
Take `COc1cc(C(=O)O)ccc1NC(=O)[C@@H]1N[C@@H](CC(C)(C)C)[C@](C#N)(c2ccc(Cl)cc2F)[C@H]1c1cccc(Cl)c1F` [Idasanutlin (RG-7388)]: the cell viability stood at 131%.
